Screens as filed in PubChem BioAssay.
This is a sample that favours compounds with a hit; in the whole collection about 3.5% have one here.
MITF primary: human MITF inhibition, primary screen. AlphaScreen MITF homodimerization, bead proximity signal. inhibition, % at 2.6 µM. 0.91% of 650,000 active. AID 1259374; in the data active = inhibition above about 50%;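 note: 0% = vehicle wells with protein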
Target sequence (O75030 whole entry, looked up): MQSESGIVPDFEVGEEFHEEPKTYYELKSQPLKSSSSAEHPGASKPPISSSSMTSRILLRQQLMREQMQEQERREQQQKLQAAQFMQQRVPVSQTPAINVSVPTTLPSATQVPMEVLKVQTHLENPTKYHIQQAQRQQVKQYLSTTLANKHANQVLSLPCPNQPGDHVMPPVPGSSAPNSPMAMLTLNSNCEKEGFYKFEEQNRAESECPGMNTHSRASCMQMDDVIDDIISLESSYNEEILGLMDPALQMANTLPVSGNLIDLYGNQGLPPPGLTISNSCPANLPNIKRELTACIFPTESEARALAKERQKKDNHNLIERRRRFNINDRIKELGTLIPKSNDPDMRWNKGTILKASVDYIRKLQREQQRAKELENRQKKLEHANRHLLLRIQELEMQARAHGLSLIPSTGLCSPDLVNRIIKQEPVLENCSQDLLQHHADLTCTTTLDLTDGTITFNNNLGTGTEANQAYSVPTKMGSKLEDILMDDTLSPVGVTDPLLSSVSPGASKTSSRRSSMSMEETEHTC
GPR151 ag: activates the human receptor GPR151. activation, % at 11.2 µM. PathHunter beta-arrestin GPR151 cells, luminescence. 1% of 650,000 active. Q8TDV0; in the data active = activation above about 4.9%;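 note: 0% = median of compound wells and 100% = cells with positive control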
FBW7 activator: human FBW7 E3 ligase activation, primary screen; Q969H0; AlphaScreen FBW7–phospho-cyclin E peptide binding, activator screen; normalized activity (activation), % at 26.1 µM; 0.13% of 650,000 active; in the data active = normalized activity above about 1.9%;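 note: purified mutant Fbw7 with reduced substrate affinity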
TEAD-YAP inh: TEAD-YAP interaction inhibition; HEK-TIYL cells, TEAD-Gal4/YAP UAS-luciferase luminescence; inhibition, % at 9.12 µM; 1.4% of 640,000 active; AID 1259422; in the data active = inhibition above about 32%;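 note: 0% = median of test compound wells and 100% = reference inhibitor wells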
GPR151 conf act: confirmation of human GPR151 activators | AID 1508609 | 6,700 tested, under 10 active | activation, % at 11.2 µM | shares compounds with GPR151 ag | GPR151 PathHunter beta-arrestin cells, luminescence, 90 min; % of EA-reagent control over plate median;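 active = mean percent activation across replicates above the confirmation screen cutoff of 4.91%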
GPR119 counter: counter-screen for GPR151 activators: effect on human GPR119; activation, % at 11.2 µM; GPR119 PathHunter beta-arrestin cells, luminescence, 90 min; 0 = compound-well median, 100 = enzyme-acceptor control; 0.3% of 6,700 active; AID 1508611; shares compounds with GPR151 ag;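 active = mean percent activation in the counterscreen above 29.09%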;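 note: counterscreen on off-target GPR119 to flag nonselective hits from the GPR151 activator screen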
Numbers without * were called inactive; nt = no result shown; ! = not active in a repeat.

SMILES	MITF primary	GPR151 ag	FBW7 activator	TEAD-YAP inh	GPR151 conf act	GPR119 counter
O=C(CCc1nnc(-c2ccsc2)o1)N1CCCCC1CCc1ccccn1 (stereo not drawn)	11	6.5*	0	-21	1	2
CCn1nc(C)c(CN2CCOc3ccc(C(C)(O)COc4ccccc4)cc3C2)c1C (stereo not drawn)	-11	6.3*	0	-1	-1	-13
CC(=O)N1CCN(S(=O)(=O)c2ccc(S(=O)(=O)N3CCC(C)CC3)cc2)CC1	15	-1	0	-2	nt	nt
Fc1ccc(N=c2oc3ccccc3cc2-c2nc3ccccc3[nH]2)cc1	2	-4	0	-40	nt	nt
CCOc1ccccc1OCCCN1CCNCC1	-8	0	0	-5	nt	nt
COc1ccc(N2CCN(C3CC(=O)NC3=O)CC2)cc1 (stereo not drawn)	19	6.3*	0	12	2	11
CCOC(=O)c1ccc(OCCCN2CCCCCC2)cc1	17	0	-1	6	nt	nt
O=C(CSc1nc2ccccc2c(=O)n1CCC1=CCCCC1)NCCc1ccccc1	-1	6.4*	0	-9	0	-5
Cn1c(=O)c2c(nc3n(CCc4ccccc4)c(-c4ccc(Br)cc4)cn23)n(C)c1=O	16	5.6*	0	18	0	1
c1ccc(C(c2ccccc2)c2noc(C3CCNCC3)n2)cc1	8	6.9*	0	-5	-1	-5
Cc1oc(-c2ccccc2Cl)nc1CSCC(=O)NC(C)(C)C	5	5.2*	0	-23	1	-1
COc1ccc(C(=O)/C=C/Nc2cccc([N+](=O)[O-])c2)cc1OC	-1	8.7*!	0	-36	0	-9
CCCCC/C=C\C/C=C\C/C=C\CCCCCCC(=O)OCC	4	9.1*	nt	nt	0	4
COc1ccc(NC(=O)C(c2cc3c(cc2[N+](=O)[O-])OCO3)N2CCN(C(=O)c3ccco3)CC2)cc1 (stereo not drawn)	2	-1	0	-12	nt	nt
CN1CCN(CCOCCOc2ccc(Br)cc2Cl)CC1	49	1	0	15	nt	nt
O=C(CSc1nc2cc(Cl)ccc2s1)Nc1ccc(Cl)cc1	0	1	0	1	nt	nt
Fc1ccccc1CN1CCN(C2CCCC2)CC1	29	-2	0	-1	nt	nt
Cc1c(C(=O)O)[nH]c2c1C(=O)CC(c1ccccc1)C2 (stereo not drawn)	8	0	0	11	nt	nt
Cc1ccc(C(=O)Nc2cnn(-c3ccc(C(=O)N[C@H]4CCCCNC4=O)cc3)c2)c(C)c1	7	1	0	5	nt	nt
O=C1C(=O)N(CCN2CCOCC2)C(c2ccc(F)cc2)/C1=C(\O)c1ccc(F)cc1 (stereo not drawn)	-1	0	0	-4	nt	nt
COc1ccc2cc(C(=O)CBr)ccc2c1	16	5	0	2	nt	nt
CCOc1ccc(-n2c(C)c(C(C)=O)c3cc(OC(C)=O)ccc32)cc1	-12	5.3*	0	-1	-1	-8
COCCN(Cc1cccc(Cl)c1)C(=O)c1nc2ccc(-c3cn[nH]c3)cc2s1	2	6.2*	0	-31	0	-7
Cc1nccn1-c1ccc(NC(=O)C2CCCN(C3CCSCC3)C2)cc1 (stereo not drawn)	-23	6.8*	0	13	1	-3
O=C(Nc1nnc(COc2ccccc2)o1)c1cc(Br)ccc1Cl	12	4.9*	0	3	-2	-15
SMILES	MITF primary	GPR151 ag	FBW7 activator	TEAD-YAP inh	GPR151 conf act	GPR119 counter
O=C1CCCN1CCCNc1nccc(NC2CC2)n1	-11	5.5*	0	-10	0	-4
COc1ccc(CNC(=O)CSc2nnc3sc4ccccc4n23)cc1C(=O)O	5	5.5*	0	4	0	4
Cc1cc(SCC(=O)NCc2ccc(F)cc2)nc(=O)[nH]1	-8	-1	0	2	nt	nt
COc1cc(NC(=O)c2cc(Cl)ccc2OC)cc(OC)c1	9	0	0	1	nt	nt
CN(CCO)c1nc(-c2ccccc2)c2cc(Br)ccc2n1	-16	-1	0	-4	nt	nt
Cc1cc(C)n(C(=O)COc2ccccc2[N+](=O)[O-])n1	-16	5.4*	0	4	0	-2
CN(C)c1ccc(NC(=S)Nc2ccccc2)cc1	-2	-2	-1	-11	nt	nt
O=C(N/N=C/c1ccc(F)cc1)c1ccccc1[N+](=O)[O-]	8	7.0*	0	4	-1	-8
C=CCN1C(=O)/C(=C/c2ccc(OCC(=O)O)cc2)S/C1=N/c1nccs1	6	7.0*	0	-1	2	4
Cc1nnc(SCc2ccc(Cl)cc2)nc1C	7	5.2*	0	-22	0	-5
CC(C)N1CCN(c2ccc(Oc3cc(Nc4ccccc4C(N)=O)c(C(F)(F)F)cn3)cc2)CC1	12	-1	1	14	nt	nt
O=C1CCC(CCNCc2cccnc2)N1Cc1cc(F)ccc1F (stereo not drawn)	9	-1	0	1	nt	nt
O=c1[nH]c(=O)n(-c2ccccc2Cl)c(O)c1C=NCCCn1ccnc1	19	4.9*	0	6	0	-3
COc1ccc(Cl)cc1C(=O)n1nc(C)cc1C	27	9.6*	0	-5	0	0
COc1cc(/C=N/n2c(-c3ccncc3)n[nH]c2=S)cc(Br)c1O	-7	5.0*	0	4	0	-7
COC(=O)C1=C(C)N=c2s/c(=C\c3cn(-c4ccccc4)nc3-c3ccc(Cl)cc3)c(=O)n2C1c1ccccc1 (stereo not drawn)	-1	0	0	1	nt	nt
Cc1nc(-c2cccs2)c(CCC(=O)Nc2ccccn2)s1	20	4	0	0	nt	nt
COc1ccc(CCNC(=O)c2cccc(-n3c(=S)[nH]c4cc(Cl)ccc4c3=O)c2)cc1OC	13	5.8*	0	5	0	4
CCOCCn1c(=NC(=O)c2ccco2)sc2cc(C)ccc21	-7	5.8*	0	-47	1	4
CCOc1ccc(NC(=O)C2CCN(c3nc4ccc(OCC)cc4s3)CC2)cc1	-3	1	0	12	nt	nt
CCCOc1ccc(N2C(=O)CC(SCC(=O)Nc3ccc(Br)cc3)C2=O)cc1 (stereo not drawn)	0	0	0	0	nt	nt
COc1ccc(OC)c(NC(=O)CC(C)S(=O)(=O)c2cc3c(cc2C)NC(=O)CO3)c1 (stereo not drawn)	-6	5.1*	0	-7	0	-2
CC1c2cccn2CCN1S(=O)(=O)c1ccccc1Cl (stereo not drawn)	10	5.9*	0	6	0	4
